The list shows a part of the results. Values without a mark were called inactive. Rule as the data show it: active = activation above about 17%; inactive = the rest.

The text below walks through data of PubChem BioAssay AID504905 (The Scripps Research Institute Molecular Screening Center, 2011).

The target of the experiment is 5-hydroxytryptamine receptor 5A (Homo sapiens) (UniProt P47898). Briefly: activation of human 5-HT5A receptor – cell-based, luminescence, counter-screen for OPRM1-OPRD1 heterodimer agonist project (AID 504905).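 Also: 0% = vehicle-treated cells and 100% = reference agonist response.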 The settings on record: HTR5A agonist counterscreen, at 9.3 µM, hits give high values. (A counterscreen serves to expose hits that act by an unwanted route or on another target.)
5-hydroxytryptamine receptor 5A (Homo sapiens), sequence (P47898 whole entry, looked up): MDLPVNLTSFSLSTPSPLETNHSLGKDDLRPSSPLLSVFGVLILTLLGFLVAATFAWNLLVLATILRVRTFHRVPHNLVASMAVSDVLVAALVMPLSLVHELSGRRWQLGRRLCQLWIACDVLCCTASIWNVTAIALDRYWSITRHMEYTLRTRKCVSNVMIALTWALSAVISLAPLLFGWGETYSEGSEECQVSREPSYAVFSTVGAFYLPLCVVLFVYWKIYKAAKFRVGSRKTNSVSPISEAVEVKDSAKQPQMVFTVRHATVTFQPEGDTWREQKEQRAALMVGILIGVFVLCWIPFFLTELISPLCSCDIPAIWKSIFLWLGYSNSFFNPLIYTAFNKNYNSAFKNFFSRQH
With `CC(OC(=O)/C=C/c1ccccc1)C(=O)Nc1ccc(C(N)=O)cc1` (stereo unspecified), the activation was 0.16%.
In the case of `Cc1ccc(CNC(=O)CC(NC(=O)c2ccccc2)c2ccccc2)cc1` (stereo unspecified) it was -9.71%.
The same measure for `CN1CCN(c2ccc([N+](=O)[O-])c(Sc3nc4ccccc4[nH]3)c2)CC1`: -0.05%; for `O=C(Nc1ccc(OC(F)(F)F)cc1)c1ccc2c(c1)no[n+]2[O-]`: 1.96%.
As to `O=C(NCc1cn2ccsc2n1)Nc1ccc(Cl)cc1`, the activation was -5.53%.
The same measure for `CCC(C(=O)OCC(=O)Nc1ccc(C(=O)Nc2ccc(OC)cc2)cc1)c1ccccc1` (stereo unspecified): 5.87%.
The same measure for `COc1cc(/C=N/NC(=O)Nc2ccccc2)ccc1OCCOc1ccccc1C`: 10.4%; for `Cc1ccc(OCC(=O)Nc2ccc(NC(=O)c3cccs3)cc2)c(C)c1`: 8.16%.
Regarding `CCOC(=O)C1(CC2CCCCO2)CCN(Cc2nc(-c3cccs3)oc2C)CC1` (stereo unspecified), the activation is 3.31%.
In the case of `CCOC(=O)c1c(C)[nH]c2c1-c1ccccc1C(=O)C2=O` it was 9.05%; in that of `CN(C)C(CNC(=O)c1ccc(S(=O)(=O)NCc2ccco2)cc1)c1ccccc1` (stereo unspecified), 4.56%; in that of `N#C/C(=C(/O)COC(=O)COc1ccc(Cl)cc1)c1nc2ccccc2[nH]1`, 9.3%.
For the compound `COc1ccc(C(CNCC(=O)Nc2ccccc2F)N(C)C)cc1` (stereo unspecified), the activation is 5.09%.
In the case of `Clc1ccc(COn2c(-c3ccc(Cl)cc3Cl)nc3ncccc32)cc1` it was 0.23%.
The same measure for `Cc1ccc(Nc2ccccc2N)cc1`: 0.79%; for `N#CC(C(=O)c1ccc(S(=O)(=O)N2CCCCCC2)cc1)c1nc2ccccc2[nH]1` (stereo unspecified): 5.09%.
For `COc1ccc(SC[C@H](Cc2ccccc2)N2CCN(CCc3ccccc3)CCC2=O)cc1`, the activation was -1.8%.
Take `O=C(NC1=CC(=O)c2ccccc2C1=O)c1ccccc1`: the activation is 3.59%.
With `Cc1ccc(CN(C(=O)c2sc3ccccc3c2Cl)C2CCS(=O)(=O)C2)cc1` (stereo unspecified), the activation was 1.71%.
Regarding `Cc1ccc(-n2c(SCC(=O)NCCC3=CCCCC3)nc3n[nH]c(C)c3c2=N)cc1Cl`, the activation was 1.57%.
The same measure for `Cc1ccc(O)c(NC(=S)NC(=O)COc2ccc(Br)cc2)c1`: 0.97%.
